The panel holds about 83,000 compounds, 20% with a hit somewhere; the sample as a whole holds those more often.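 Method: cells in 96-well plates; compound added at one concentration; 48 h incubation; percent growth measured; values under 10 scored active.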 Values without a mark were called inactive. The source made the active and inactive calls.

Some test systems named below: RPMI-8226 leukemia; OVCAR-8 ovarian; OVCAR-5 ovarian; OVCAR-4 ovarian; SK-OV-3 ovarian; IGROV1 ovarian; OVCAR-3 ovarian; HS 578T breast; NCI/ADR-RES ovarian; T-47D breast; BT-549 breast; MDA-MB-435 melanoma; SW-620 colon; MCF7 breast; HCT-116 colon; HCC-2998 colon; KM12 colon.
What all share (test): NCI-60 one-dose screen, 48 h (100 = growth as untreated, 0 = no growth, -100 = all killed)
Holding throughout (settings): 10 µM unless noted

With `CCOc1nc(-c2ccccc2)cc2c(O)c(C(=O)n3nc(C)cc3C)[nH]c(=O)c12`, the growth in the assay on RPMI-8226 leukemia is 103%; with OVCAR-8 ovarian it was 101%; in the assay on OVCAR-5 ovarian, 106%; in the assay on OVCAR-4 ovarian, 100%; in the assay with SK-OV-3 ovarian, 102%; in the assay on IGROV1 ovarian, 97.4%. For the same compound, the growth in the assay on OVCAR-3 ovarian was 112%; in the assay with HS 578T breast, 115%; in the assay on NCI/ADR-RES ovarian it was 111%; with T-47D breast it was 107%; in the assay with BT-549 breast, 99.9%; in the assay with MDA-MB-435 melanoma, 112%. Besides, the growth with SW-620 colon is 115%; in the assay with MCF7 breast, 101%; in the assay on HCT-116 colon, 101%; in the assay on HCC-2998 colon, 112%; in the assay with KM12 colon, 106%.
Take `Cc1nc2c(O)cccc2cc1CO`: the growth with RPMI-8226 leukemia was 113%; with OVCAR-8 ovarian, 120%; with OVCAR-5 ovarian, 92.7%; with OVCAR-4 ovarian it was 100%; in the assay with SK-OV-3 ovarian it was 110%; with IGROV1 ovarian, 120%. Further, the growth is 112% in the assay on OVCAR-3 ovarian; 130% in the assay with HS 578T breast; 96.1% with NCI/ADR-RES ovarian; 99.4% in the assay with T-47D breast; 149% in the assay with BT-549 breast; 109% in the assay on MDA-MB-435 melanoma. For the same compound, the growth with SW-620 colon is 108%; in the assay on MCF7 breast, 96.8%; in the assay with HCT-116 colon it was 107%; in the assay with HCC-2998 colon, 103%; with KM12 colon, 113%.
With `OCc1nnn(-c2ccccc2)c1CO`, the growth was 101% in the assay on RPMI-8226 leukemia; 109% in the assay on OVCAR-8 ovarian; 112% in the assay with OVCAR-5 ovarian; 99.2% in the assay with OVCAR-4 ovarian; 129% in the assay with SK-OV-3 ovarian; 108% with IGROV1 ovarian. Moreover, the growth in the assay with OVCAR-3 ovarian was 117%; in the assay with HS 578T breast, 117%; in the assay on NCI/ADR-RES ovarian, 115%; with T-47D breast, 114%; in the assay on BT-549 breast, 157%; in the assay on MDA-MB-435 melanoma, 114%. Besides, the growth is 105% in the assay on SW-620 colon; 106% with MCF7 breast; 105% in the assay on HCT-116 colon; 119% with HCC-2998 colon; 116% with KM12 colon.
`O=C(Nc1ccc(Cl)cc1)Nc1ccc(Nc2nncc3ccccc23)cc1`: the growth is 8.62% (active) in the assay on RPMI-8226 leukemia; 18.2% in the assay with OVCAR-8 ovarian; 85.6% in the assay on OVCAR-5 ovarian; 11.1% in the assay on OVCAR-4 ovarian; 38.2% in the assay with SK-OV-3 ovarian; 39.7% in the assay with IGROV1 ovarian. Further, the growth is 17.6% in the assay with OVCAR-3 ovarian; 58.3% in the assay with HS 578T breast; 36.2% in the assay on NCI/ADR-RES ovarian; -6.32% (active) with T-47D breast; 15.7% in the assay on BT-549 breast; 13.7% in the assay with MDA-MB-435 melanoma. In addition, the growth was 27% in the assay with SW-620 colon; 5.46% (active) in the assay on MCF7 breast; 15.2% in the assay with HCT-116 colon; 30.7% in the assay with HCC-2998 colon; 18.9% in the assay with KM12 colon.
For `O=C(C=C=Nc1ccccc1)C(=O)N=C=Cc1ccccc1`, the growth is -59.5% (active) in the assay with RPMI-8226 leukemia; 60.8% in the assay with OVCAR-8 ovarian; 75.5% in the assay on OVCAR-5 ovarian; 50.6% in the assay on OVCAR-4 ovarian; 107% with SK-OV-3 ovarian; 51.5% in the assay on IGROV1 ovarian. Moreover, the growth was 13.5% in the assay on OVCAR-3 ovarian; 94.8% in the assay on HS 578T breast; 65.5% with NCI/ADR-RES ovarian; 17.7% with T-47D breast; -7.61% (active) in the assay with BT-549 breast; 50.7% with MDA-MB-435 melanoma. Further, the growth was -26.3% (active) in the assay on SW-620 colon; 25.9% in the assay on MCF7 breast; -36.3% (active) in the assay on HCT-116 colon; 74.1% in the assay on HCC-2998 colon; 81.5% in the assay with KM12 colon.
For `O=C(Nc1ccc(Cl)cc1)c1cc2c(cc1O)[nH]c1ccccc12`, the growth in the assay with RPMI-8226 leukemia was -61.6% (active); in the assay on OVCAR-8 ovarian it was 8.57% (active); with OVCAR-5 ovarian it was 59.8%; with OVCAR-4 ovarian, 30.6%; with SK-OV-3 ovarian, 24.4%; in the assay on IGROV1 ovarian, 163%. The growth in the assay on OVCAR-3 ovarian was 6.34% (active); with HS 578T breast, 52%; in the assay on NCI/ADR-RES ovarian, 0.0543% (active); with T-47D breast, -1.88% (active); in the assay on BT-549 breast, 26.5%; in the assay on MDA-MB-435 melanoma, -25.6% (active). Moreover, the growth with SW-620 colon is 19.1%; in the assay with MCF7 breast it was 8.67% (active); in the assay on HCT-116 colon it was 14.1%; with HCC-2998 colon, -21.5% (active); in the assay on KM12 colon it was 37.5%.
For the compound `COc1cc2c(c(OC)c1OC)-c1ccc(NN(C(=O)c3ccccc3)C(=O)c3ccccc3)c(=O)cc1[C@@H](NC(C)=O)CC2` (tested in a mixture with another compound), the growth is 66.6% in the assay on RPMI-8226 leukemia; 47.1% in the assay on OVCAR-8 ovarian; 68% in the assay on OVCAR-5 ovarian; 63.4% with OVCAR-4 ovarian; 20.8% in the assay with SK-OV-3 ovarian; 12.3% in the assay on IGROV1 ovarian. Further, the growth in the assay on OVCAR-3 ovarian is 2.09% (active); with HS 578T breast it was -6.83% (active); in the assay on NCI/ADR-RES ovarian it was 74%; in the assay on T-47D breast it was 41.7%; with BT-549 breast, 37.3%; in the assay with MDA-MB-435 melanoma, -68.8% (active). In addition, the growth with SW-620 colon is 17.1%; in the assay with MCF7 breast it was 24%; with HCT-116 colon it was 12.1%; with HCC-2998 colon, 6.05% (active); with KM12 colon it was 9.8% (active).
With `Cc1nc(N)[nH]c(=O)c1C`, the growth in the assay with RPMI-8226 leukemia was 83.7%; with OVCAR-8 ovarian, 105%; in the assay with OVCAR-5 ovarian it was 98.3%; in the assay with OVCAR-4 ovarian it was 111%; in the assay on SK-OV-3 ovarian, 99.4%; with IGROV1 ovarian it was 9.58% (active). The growth with OVCAR-3 ovarian is 121%; with HS 578T breast it was 183%; in the assay with NCI/ADR-RES ovarian it was 91%; with T-47D breast, 83%; with BT-549 breast, 45.1%; in the assay on MDA-MB-435 melanoma, 106%. The growth was 125% in the assay with SW-620 colon; 95% with MCF7 breast; 101% in the assay on HCT-116 colon; 81.1% in the assay on HCC-2998 colon; 122% in the assay with KM12 colon.

For the origin of these results see PubChem BioAssay (NCI).
